Test results reported in PubChem BioAssay AID463173 (ICCB-Longwood Screening Facility, Harvard Medical School, 2010).
In all, about 52,000 compounds went through this assay and about 4,300 (8.3%) were called active. The sample as a whole holds a higher share of actives than the screen did. Unmarked numbers belong to inactive results. Cut-off read from the data, not from the text of the source: active = survival mostly below about 52% (no sharp cut-off); inactive = mostly above about 56%.

Each molecule was assayed on DeltatarO mutant (assay: growth inhibition of S. aureus wild type versus tarO mutant, primary screen, teichoic acid synthesis inhibitors, RN4220, OD600 (AID 463173)). Conditions: OD600, 18 h, stronger effect = lower value, screened at 18.75 µg/mL (by protocol).

Structure (SMILES) | survival
CCCc1ccc(-c2ccc(C(=O)Oc3ccc(Br)cc3)cc2)nc1 | 136%
Cc1ccc2[nH]c3nc(NN)nnc3c2c1 | 77%
Cn1c(=O)c2c(nc(NCc3ccccc3)n2Cc2ccc(Cl)c(Cl)c2)n(C)c1=O | 42%
S=C(Nc1ccccc1)N1CCOCC1 | 89%
Cc1ccc(CSc2n[nH]c(-c3ccccc3O)n2)cc1 | 62%
Cc1cc(=O)n(Cc2cccc(Cl)c2)c2c1c(C)nn2C | 102%
O=C(O)CN1C(=O)/C(=c2\sc3nc4ccccc4n3c2=O)c2ccccc21 | 81%
COc1ccccc1NC(=O)c1ncn(-c2ccccc2)n1 | 115%
Cn1cnnc1SCC(N)=O | 99%
COc1ccc(-c2cc(C(=O)Nc3c(C)nn(Cc4ccccc4C)c3C)no2)cc1 | 51%
CC(=O)Nc1cccc(-c2nnc(SCC(=O)c3ccc([N+](=O)[O-])cc3)o2)c1 | 130%
Cc1ccc(C2=NC(c3ccccc3)=Nc3ccc(Cl)cc3N2)cc1 | 89%
COc1cc(OC)c(NS(=O)(=O)c2c(C(=O)N3CCCCCC3)c(C)n(C)c2C)cc1Cl | 68%
Cc1cc(C)c(S(=O)(=O)N2CCC(N3CCN(Cc4ccccc4)C(=O)C3=O)CC2)c(C)c1 | 68%
CCc1ccc(-n2c(=O)c3ccc(C(=O)NCCc4ccccc4)cc3n(CC(N)=O)c2=O)cc1 | 86%
CCc1ccc(S(=O)(=O)c2cn(C)c3cc(OC)c(OC)cc3c2=O)cc1 | 121%
O=C(NCc1ccccc1Cl)c1cc2cccc3c2n1CCS3 | 115%
CCOC(=O)c1c(C)oc2nc(C)nc(NCCc3ccc(OC)c(OC)c3)c12 | 94%
CCN(CC)CCN(C(=O)c1ccco1)c1nc2ccc(Cl)cc2s1 | 66%
CCN1CCN(c2oc(-c3ccc(COc4ccc(C)cc4)o3)nc2C#N)CC1 | 38% (active)
CCOc1ccccc1Nc1nc(-c2cccc(Cl)c2)c2c(n1)-c1ccccc1OC2 | 61%
CCOC(=O)c1c(-c2ccccc2)oc2ccc(NS(=O)(=O)c3ccc(C)cc3C)cc12 | 47%
COC(=O)c1c(NC(=O)CCCOc2cccc(C)c2)sc2c1C(C(=O)OC)CC2 (centres undefined) | 0% (active)

Structure (SMILES) | survival
Cc1ccc(C)c(C(=O)N2CCC(c3nc4c(nnn4Cc4ccccc4)c(=O)[nH]3)CC2)c1 | 39% (active)
O=C(NCCCc1nc2ccccc2n1Cc1ccccc1Cl)c1ccco1 | 66%
CCc1nn(Cc2ccc(Cl)cc2)c(=O)c2cc3cc(C)ccc3n12 | 94%
FC(F)(F)c1cccc(-c2nnn3c2nc(NC2CCCCC2)c2ccccc23)c1 | 13% (active)
Cc1ccc(Cl)cc1NC(=O)C1CCC(CNS(=O)(=O)c2cccc3nsnc23)CC1 (centres undefined) | 100%
Cc1cccc(NC(=O)c2c(NC(=O)c3ccccc3)sc3c2CCC3)c1 | 72%
COc1ccc(N(CC(=O)NCc2ccc(F)cc2)S(=O)(=O)c2c(C)noc2C)cc1 | 82%
COc1ccc(NC(=O)C2CCCN(S(=O)(=O)c3ccc4[nH]c(=O)ccc4c3)C2)cc1Cl (centres undefined) | 82%
CC(C)c1ccc(S(=O)(=O)NCc2ccc3c(c2)CCN3C(=O)c2ccccc2)cc1 | 87%
O=C(Nc1c(-c2ccccc2)nc2ccccn12)c1ccc(Br)cc1 | 31% (active)
CCOc1cc(C(=O)Nc2cccc(-c3nc4ccccc4o3)c2)cc(OCC)c1OCC | 51%
COc1ccc(-c2ccc(Nc3ccc(C(=O)N4CCCCCC4)cc3)nn2)cc1 | 71%
COc1ccccc1OC(C)C(=O)Nc1ccc(-c2nc3ccccc3s2)cc1 (centres undefined) | 64%
O=C(O)c1ccc(NC(=O)c2ccc(Cl)c(S(=O)(=O)N3CCCCCC3)c2)cc1 | 131%
O=c1c2sc3ccccc3c2n(Cc2ccc(F)cc2)c(=O)n1Cc1ccco1 | 79%
COc1ccccc1-c1noc(-c2ccc(N3CCOCC3)c([N+](=O)[O-])c2)n1 | 100%
CN(C)c1cccc(C(=O)Nc2nc3ccc(S(=O)(=O)N4CCCC4)cc3s2)c1 | 135%
CC1CCN(C(=O)Cn2c(SCC(=O)NC(C)(C)C)nc3ccccc32)CC1 | 92%
COc1cc(C2c3c(oc4ccc(F)cc4c3=O)C(=O)N2c2nc(C)c(C)s2)cc(OC)c1OC (centres undefined) | 157%
Cc1ccc(-c2nnc(SCC(=O)NCCC(C)C)nc2-c2ccc(C)cc2)cc1 | 104%
CCOC(=O)c1cnc2ccc(OC)cc2c1NCCc1ccccc1 | -2% (active)
CCOc1ccc(C2c3[nH]c4ccccc4c3CCN2C(=O)CCc2ccccc2)cc1 (centres undefined) | 116%
COc1ccc(C(C)=O)cc1CSc1nc(NCc2ccc(Cl)cc2)c2ccccc2n1 | 8% (active)

Structure (SMILES) | survival
Cc1ccccc1C(=O)OCc1cc(=O)n2nc(C(C)C)sc2n1 | 81%
COc1ccc(/C=C/c2noc(-c3ccccc3O)n2)cc1OC | 130%
O=C(Nc1ccc2oc(-c3ccccc3F)nc2c1)c1ccccc1Cl | 49% (active)
O=C(NCC(c1cccnc1)N1CCc2ccccc21)c1cccc(Br)c1 (centres undefined) | 41% (active)
Cc1ccc(CNC(=O)Cn2c3ncccc3c(=O)n2-c2ccccc2)cc1 | 81%
CCOc1ccc(NS(=O)(=O)c2ccc3[nH]cc(C(=O)NC4CCCC4)c(=O)c3c2)cc1 | 39% (active)
Cc1ccccc1NC(=O)CSc1nnc(-c2cccs2)o1 | 71%
Cc1nc2c(C(=O)NCCc3ccc(Cl)cc3)cnn2c(C)c1Cc1ccc(F)cc1 | 69%
Cc1ccccc1-c1nnc(SCC(=O)N2CCCc3ccccc32)o1 | 9% (active)
O=C1C(=Cc2ccc3c(c2)OCO3)C(=O)c2ccccc21 | 64%
NC(=O)C1CCN(C(=O)c2cc(-c3ccccc3)on2)CC1 | 98%
O=C1Nc2ccccc2Oc2cc(Oc3ccccc3)ccc21 | 33% (active)
CCOC(=O)c1ccc2c(c1)N(Cc1cc(C)ccc1C)C(=O)c1ccccc1S2(=O)=O | 85%
CCOC(=O)c1ccc(CN(Cc2ccccc2C)S(=O)(=O)c2ccc(F)c(C)c2)cc1 | 80%
CC1=C(C(=O)Nc2ccc(C)cc2C)C(c2cc(Br)ccc2F)n2ncc(C(=O)Nc3ccc(C)cc3)c2N1 (centres undefined) | 89%
Cc1ccc2c(c1)N(CC(=O)Nc1ccccc1C(F)(F)F)C(=O)c1cccnc1O2 | 100%
COc1ccc(NC(=O)Cn2c(=O)n(CCC(=O)NCC3CCCO3)c(=O)c3cc(OC)c(OC)cc32)cc1 (centres undefined) | 72%
COc1ccccc1C(=O)Nc1nc(-c2ccc(Br)cc2)ns1 | 86%
CC(=O)c1c(C)oc2c1cc(NS(=O)(=O)c1ccc(Cl)c(C)c1)c1ccccc12 | 70%
CNS(=O)(=O)c1cn(CC(=O)N2CCN(c3ccccc3F)CC2)cc1S(=O)(=O)NC | 71%
COc1ccc(-c2noc(CN3CCN(c4cccc(Cl)c4)CC3)n2)cc1 | 13% (active)
CCCCOc1ccc(C(=O)N(Cc2ccco2)Cc2ccco2)cc1 | 94%
O=C(NCCn1cc(SCc2ccccc2Cl)c2ccccc21)c1cccs1 | 57%

Structure (SMILES) | survival
CCN(CC)C(=O)c1sc2c(c1C)c(=O)n(-c1ccc(C)c(C)c1)c(=O)n2Cc1cc(=O)n2ccccc2n1 | 84%
CCOC(=O)C1CCN(c2c(C(=O)c3ccc(OC)cc3)cnc3ccccc23)CC1 | 125%
CCOc1cccc2cc(-c3nc(-c4ccc(Cl)cc4)c(C)s3)c(=O)oc12 | 105%
Cc1cccc(C(c2sc3nc(-c4ccco4)nn3c2O)N2CCN(c3ccccc3F)CC2)c1 (centres undefined) | 67%
COc1ccc(NC(=O)c2oc3ccccc3c2NC(=O)C23CC4CC(CC(C4)C2)C3)cc1 | 80%
CC(=O)Nc1ccc(C(=O)Nc2ccc3c(c2)N(C2CCCC2)C(=O)c2ccccc2S3)cc1 | -4% (active)
Cc1cccc(C2NC(=O)c3c(sc4c3CCN(C)C4)N2)c1O (centres undefined) | 125%
CN(C)c1ccc(NC(=O)Cn2c(SCc3ccccc3F)nc3cccnc32)cc1 | 124%
CC1=C(C(=O)Nc2cccnc2)C(c2ccccc2)n2nc(SCc3ccccc3)nc2N1 (centres undefined) | 74%
COC(=O)c1ccc([C@H]2Nc3ccc(S(=O)(=O)Nc4ccc(C)cc4)cc3[C@H]3C=CC[C@H]32)cc1 | 60%
CC(NC(=O)CN1C(=O)COc2ccc(S(=O)(=O)N3CCCCCC3)cc21)c1ccccc1 (centres undefined) | 68%
COc1ccc(-c2nc(CSCC(=O)NCCc3ccc(OC)c(OC)c3)c(C)o2)cc1 | 79%
O=C(O)c1ccccc1C(=O)Nc1ccc(Br)c2cccnc12 | 49%
CCC1SC(=S)N(CC(=O)O)C1=O (centres undefined) | 100%
Cc1nn(CCC(=O)NCc2ccc(Cl)cc2)c(=O)c2nn(-c3ccccc3)c(C)c12 | 0% (active)
CCCNC(=O)c1c(O)c2ccccc2n(C)c1=O | 93%
Cc1ccc(OCCCn2c(C3CC(=O)N(c4cccc(Cl)c4)C3)nc3ccccc32)c(C)c1 (centres undefined) | 76%
CC(=O)c1cccc(NC(=O)c2cnn(-c3cccc(C)c3)c2-n2cccc2)c1 | 99%
Cc1cc(C)cc(NC(=O)CN2C(=O)c3ccccc3Sc3ccc(C(=O)N4CCOCC4)cc32)c1 | 89%
Cc1ccc2c(c1)NC(=O)c1cccnc1O2 | 94%
